About 2,000 (36%) of roughly 5,500 compounds were called active. Inconclusive results (about 18%) are left out. No stated cut-off is given here; in the data, active means normalized growth mostly below about 0.91 (no sharp cut-off); inconclusive means no clear call, values can overlap the other calls; inactive means mostly above about 0.92. The list shows a part of the results.
Assay: chemical genetic growth profiling, strain panel (AID 1159580);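 further: tested at 20 µM; growth read once vehicle control cultures reached saturation at 30 °C; 1 = growth at the plate median or of vehicle wells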
Settings: S. cerevisiae deletion strains, growth OD

Measured: normalized growth

CC(/C=N\O)=N/Nc1ccccc1
active: locus YKL190W, strain CNB1, stronger effect = lower value 0.887 | locus YLR039C, strain RIC1, stronger effect = lower value 0.324 | locus YLR262C, strain YPT6, stronger effect = lower value 0.253 | locus YML094W, strain GIM5, stronger effect = lower value 0.841 | locus YOL006C, strain TOP1, stronger effect = lower value 0.527
inactive: locus YAL013W, strain DEP1, stronger effect = lower value 0.969 | locus YBR229C, strain ROT2, stronger effect = lower value 0.938 | locus YDL101C, strain DUN1, stronger effect = lower value 1.01 | locus YDL134C, strain PPH21, stronger effect = lower value 0.975 | locus YDR150W, strain NUM1, stronger effect = lower value 0.932 | locus YEL061C, strain CIN8, stronger effect = lower value 0.953 | locus YGR078C, strain PAC10, stronger effect = lower value 0.961 | locus YHR030C, strain SLT2, stronger effect = lower value 0.774 | locus YHR087W, strain rtc3, stronger effect = lower value 0.916 | locus YJR043C, strain POL32, stronger effect = lower value 0.974 | locus YJR075W, strain HOC1, stronger effect = lower value 0.954 | locus YLR058C, strain SHM2 (second series), stronger effect = lower value 0.979 | locus YLR085C, strain ARP6, stronger effect = lower value 0.793 | locus YMR219W, strain ESC1, stronger effect = lower value 0.955 | locus YMR263W, strain SAP30, stronger effect = lower value 0.967 | locus YNL153C, strain GIM3, stronger effect = lower value 0.973 | locus YNL298W, strain CLA4 (second series), stronger effect = lower value 0.923 | locus YNL322C, strain KRE1, stronger effect = lower value 1.01 | locus YNR030W, strain Alg12, stronger effect = lower value 0.951 | locus YPL055C, strain LGE1, stronger effect = lower value 1.05 | locus YPL241C, strain CIN2, stronger effect = lower value 0.907 | locus YPR135W, strain CTF4, stronger effect = lower value 0.889

From PubChem BioAssay AID1159580 (chemical genetic matrix, 2015)
